This is an account of results in the supplement of paper PMC7156485.

Structures can show the parent of a compound that is named as a salt. ± gives the standard deviation of the averaged measurements.
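For H1.0 immunofluorescence intensity relative to DMSO in this document: TDF is a line of transformed human dermal fibroblasts of mesenchymal origin.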
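For cell number relative to DMSO in this document: TDF denotes transformed human dermal fibroblasts of mesenchymal origin.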

The test system of the first experiment is TDF. The experiment can be described thus: cell number relative to DMSO (% of DMSO); higher = more cells (less growth inhibition / toxicity). The conditions noted are these: concentration: 10 µM; 24 h. The method in brief: (§1)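 Cells were seeded at 800 per well in 384-well plates with RPMI containing 10% FBS; both HCC1569 and TDF lines were used. Compounds were added at 10 µM for 24 h at 37 °C, in triplicate, before fixation in 3.7% formaldehyde and staining with a rabbit anti-H1.0 antibody, an AlexaFluor 647 secondary and DAPI. H1.0 nuclear intensity or cell number is reported as percent of the plate control using the median of replicates, and HCC1569 values were smoothed for positional effects.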
`O=C1OC(=CBr)CCC1c1cccc2ccccc12` (configuration not stated) [Bromoenol lactone]: the cell number came to 100.

Take `CC(NC(=O)CCc1nc(=O)c2ccccc2[nH]1)c1ccccc1` (configuration not stated): the cell number turned out to be 111.

On to `CCCN(CCC)CCc1cccc2c1CC(=O)N2.Cl` [Ropinirole hydrochloride], for which the cell number is 95.8.

Consider `Cc1[nH]c2ccccc2c1C1=C(NCCc2ccc(F)cc2)C(=O)N(C)C1=O`, for which the cell number amounted to 59.

For the compound `O=C(O)c1cn(C2CC2)c2cc(N3CCNCC3)c(F)cc2c1=O` [Ciprofloxacin], the cell number was found to be 107.

Turning to `COc1ccc2cc1Oc1ccc(cc1)CC1c3c(cc4c(c3Oc3cc5c(cc3OC)CCN(C)C5C2)OCO4)CCN1C` (configuration not stated) [Cepharanthine], the cell number was 83.

`COc1ccc(S(=O)(=O)Nc2nc(-c3cccc([N+](=O)[O-])c3)c(CN3CCCCC3)s2)cc1OC` yielded a cell number of 98.9.

In the case of `CCC(C)(C)c1ccc(CC(C)CN2CC(C)OC(C)C2)cc1` (configuration not stated) [Amorolfine], the cell number was found to be 98.9.

As to `CC(C)(Oc1ccc(CCNC(=O)c2ccc(Cl)cc2)cc1)C(=O)O` [Bezafibrate], the cell number is 105.

`c1ccc2c(Oc3nc(Nc4ccc(N5CCOCC5)cc4)c4ncn(C5CCCCC5)c4n3)cccc2c1` registered a cell number of 92.2.

Regarding `COc1ccnc(CS(=O)c2nc3cc(OC(F)F)ccc3[n-]2)c1OC.O.[Na+]` (configuration not stated), the cell number stood at 92.8.

Compound `CCOC(=O)[C@H](CCc1ccccc1)N[C@@H](C)C(=O)N1CCC[C@H]1C(=O)O.O=C(O)C=CC(=O)O` registered a cell number of 99.6.

With `CCOc1cc2ncc(C#N)c(Nc3ccc(F)c(Cl)c3)c2cc1NC(=O)/C=C/CN(C)C`, the cell number is 10.

`CCC1(C)CC(=O)NC1=O` (configuration not stated) [Ethosuximide] came in with a cell number of 98.8.

The compound `CCN(CC)CC(=O)Nc1c(C)cccc1C.Cl.O` [Lidocaine.HCl.H2O] yielded a cell number of 99.8.

The compound `CCN(CC)CC#CCOC(=O)C(O)(c1ccccc1)C1CCCCC1.Cl` (configuration not stated) [Oxybutynin Chloride] yielded a cell number of 101.

In turn, `CCn1cc(C(=O)O)c(=O)c2cc(F)c(N3CCNC(C)C3)c(F)c21` (configuration not stated) [Lomefloxacin] gave a cell number of 90.9.

Compound `CC1(COc2ccc(CC3SC(=O)NC3=O)cc2)CCCCC1` (configuration not stated) [Ciglitazone] showed a cell number of 91.8.

For `O=S1(=O)CCN(CN2CCS(=O)(=O)NC2)CN1`, the cell number was 99.3.

For `CCCCCC=CCC=CCC=CCCCCCCC(=O)O` [Dihomo-γ-linolenic acid], the cell number is 98.6.

With `CN(C)c1ccccc1CN1CCCN(Cc2ccccc2N(C)C)C1c1ccncc1`, the cell number amounted to 65.2.

`O=c1[nH]c2ccccc2n1CCCN1CCN(C(c2ccccc2)c2ccccc2)CC1` [Oxatomide]: the cell number was 105 ± 7.4.

In turn, `S=C(NCc1ccc2c(c1)OCO2)N1CCN(c2ncnc3c2oc2ccccc23)CC1` had a cell number of 72.6.

Turning to `CCCCCCCCCCCCCCCCCCCC(=O)O` [Eicosanoic acid], the cell number was 102.

On to `O=C(O)C=Cc1ccc(Cn2ccnc2)cc1` [Ozagrel], for which the cell number is 101.

Take `Cc1cc(C)c(C=C2C(=O)Nc3ccccc32)[nH]1` [VEGF Receptor 2 Kinase Inhibitor III]: the cell number came to 105.

`O=C(NCCCN1CCOCC1)c1cnn2c(-c3ccccc3)cc(-c3ccccc3)nc12` yielded a cell number of 84.3.

For `C=CC1(C)CC(=O)C2(O)C(C)(O1)C(OC(C)=O)C(O)C1C(C)(C)CCC(O)C12C` (configuration not stated) [Forskolin], the cell number stood at 105 ± 3.9.

As to `Cl.c1ccc2c(CC3=NCCN3)cccc2c1` [Naphazoline hydrochloride], the cell number amounted to 108.

`Cc1cc(CS(=O)(=O)c2ccccc2)cc(OCc2ccc(CN3CCC[C@@H]3CO)cc2)c1` [PF-543 hydrochloride] registered a cell number of 90.2.

Take `CC(C=CC1=C(C)CCCC1(C)C)=CC=CC(C)=CC(=O)O` [Retinoic acid]: the cell number was found to be 102.

For the compound `CCCCCC=CCC=CCC=CCC=CCCCC(=O)OC(CO)COC(=O)CCCCCCCCCCCCCCCCC` (configuration not stated) [1-Stearoyl-2-arachidonoyl-glycerol], the cell number was 104.

Another experiment has as its system TDF. The experiment can be described thus: H1.0 immunofluorescence intensity relative to DMSO (% of DMSO); higher = stronger H1.0 induction, active = 120 or more. The settings on record: concentration: 10 µM; 24 h. Put shortly:
as §1
As to `Clc1ccc(Nc2nnc(Cc3ccncc3)c3ccccc23)cc1` [Vatalanib], the H1.0 immunofluorescence intensity is 97.2 (inactive).

Regarding `C[C@@H](c1nc(-c2ccc(C#N)cc2)cs1)[C@](O)(Cn1cncn1)c1ccc(F)cc1F`, the H1.0 immunofluorescence intensity is 111 (inactive).

Consider `Cl.NCCCCC(=O)O` [5-Aminovaleric acid hydrochloride], for which the H1.0 immunofluorescence intensity was 96.1 (inactive).

As to `CNC(=O)c1ccccc1Sc1ccc2c(C=Cc3ccccn3)n[nH]c2c1` [Axitinib], the H1.0 immunofluorescence intensity was 99.1 (inactive).

As to `CN1CCCC1c1cccnc1.O=C(O)C(O)C(O)C(=O)O.O=C(O)C(O)C(O)C(=O)O` (single isomer, unassigned; (-)) [(-)-Nicotine hydrogen tartrate salt], the H1.0 immunofluorescence intensity was 90 (inactive).

For the compound `CCCCCCCCCCCCCC=CC(O)C(CO)NC(=O)CCCCC` (configuration not stated) [C6 Ceramide], the H1.0 immunofluorescence intensity was 151 (active).

In the case of `O=C(O)CCCc1c[nH]c2ccccc12` [Indole-3-butyric acid], the H1.0 immunofluorescence intensity was 98.4 (inactive).

`CC(C[N+](C)(C)C)OC(N)=O.[Cl-]` (configuration not stated) [Bethanechol chloride]: the H1.0 immunofluorescence intensity is 92.6 (inactive).

For the compound `O=C1OC(=CBr)CCC1c1cccc2ccccc12` (configuration not stated) [Bromoenol lactone], the H1.0 immunofluorescence intensity was 94.5 (inactive).

Take `CC(NC(=O)CCc1nc(=O)c2ccccc2[nH]1)c1ccccc1` (configuration not stated): the H1.0 immunofluorescence intensity was 93.7 (inactive).

Consider `CCCN(CCC)CCc1cccc2c1CC(=O)N2.Cl` [Ropinirole hydrochloride], for which the H1.0 immunofluorescence intensity was 96.1 (inactive).

As for `Cc1[nH]c2ccccc2c1C1=C(NCCc2ccc(F)cc2)C(=O)N(C)C1=O`, the H1.0 immunofluorescence intensity is 137 (active).

For the compound `O=C(O)c1cn(C2CC2)c2cc(N3CCNCC3)c(F)cc2c1=O` [Ciprofloxacin], the H1.0 immunofluorescence intensity was 91.7 (inactive).

In the case of `COc1ccc2cc1Oc1ccc(cc1)CC1c3c(cc4c(c3Oc3cc5c(cc3OC)CCN(C)C5C2)OCO4)CCN1C` (configuration not stated) [Cepharanthine], the H1.0 immunofluorescence intensity is 108 (inactive).

Consider `COc1ccc(S(=O)(=O)Nc2nc(-c3cccc([N+](=O)[O-])c3)c(CN3CCCCC3)s2)cc1OC`, for which the H1.0 immunofluorescence intensity was 89.5 (inactive).

Take `CCC(C)(C)c1ccc(CC(C)CN2CC(C)OC(C)C2)cc1` (configuration not stated) [Amorolfine]: the H1.0 immunofluorescence intensity is 94.6 (inactive).

For the compound `CC(C)(Oc1ccc(CCNC(=O)c2ccc(Cl)cc2)cc1)C(=O)O` [Bezafibrate], the H1.0 immunofluorescence intensity is 97.9 (inactive).

Take `c1ccc2c(Oc3nc(Nc4ccc(N5CCOCC5)cc4)c4ncn(C5CCCCC5)c4n3)cccc2c1`: the H1.0 immunofluorescence intensity is 101 (inactive).

With `COc1ccnc(CS(=O)c2nc3cc(OC(F)F)ccc3[n-]2)c1OC.O.[Na+]` (configuration not stated), the H1.0 immunofluorescence intensity is 95.7 (inactive).

As for `CCOC(=O)[C@H](CCc1ccccc1)N[C@@H](C)C(=O)N1CCC[C@H]1C(=O)O.O=C(O)C=CC(=O)O`, the H1.0 immunofluorescence intensity was 91 (inactive).

Take `CCOc1cc2ncc(C#N)c(Nc3ccc(F)c(Cl)c3)c2cc1NC(=O)/C=C/CN(C)C`: the H1.0 immunofluorescence intensity was 177 (active).

As for `CCC1(C)CC(=O)NC1=O` (configuration not stated) [Ethosuximide], the H1.0 immunofluorescence intensity is 94.1 (inactive).

With `CCN(CC)CC(=O)Nc1c(C)cccc1C.Cl.O` [Lidocaine.HCl.H2O], the H1.0 immunofluorescence intensity is 89.5 (inactive).

As for `CCN(CC)CC#CCOC(=O)C(O)(c1ccccc1)C1CCCCC1.Cl` (configuration not stated) [Oxybutynin Chloride], the H1.0 immunofluorescence intensity was 94.5 (inactive).

Consider `CCn1cc(C(=O)O)c(=O)c2cc(F)c(N3CCNC(C)C3)c(F)c21` (configuration not stated) [Lomefloxacin], for which the H1.0 immunofluorescence intensity is 95.3 (inactive).

In the case of `CC1(COc2ccc(CC3SC(=O)NC3=O)cc2)CCCCC1` (configuration not stated) [Ciglitazone], the H1.0 immunofluorescence intensity was 102 (inactive).

Consider `O=S1(=O)CCN(CN2CCS(=O)(=O)NC2)CN1`, for which the H1.0 immunofluorescence intensity was 88.2 (inactive).

Regarding `CCCCCC=CCC=CCC=CCCCCCCC(=O)O` [Dihomo-γ-linolenic acid], the H1.0 immunofluorescence intensity is 96.3 (inactive).

For `CN(C)c1ccccc1CN1CCCN(Cc2ccccc2N(C)C)C1c1ccncc1`, the H1.0 immunofluorescence intensity was 109 (inactive).

Turning to `O=c1[nH]c2ccccc2n1CCCN1CCN(C(c2ccccc2)c2ccccc2)CC1` [Oxatomide], the H1.0 immunofluorescence intensity was 90.8 (inactive).

With `S=C(NCc1ccc2c(c1)OCO2)N1CCN(c2ncnc3c2oc2ccccc23)CC1`, the H1.0 immunofluorescence intensity is 103 (inactive).

Turning to `CCCCCCCCCCCCCCCCCCCC(=O)O` [Eicosanoic acid], the H1.0 immunofluorescence intensity was 102 (inactive).

On to `O=C(O)C=Cc1ccc(Cn2ccnc2)cc1` [Ozagrel], for which the H1.0 immunofluorescence intensity was 93.8 (inactive).

As for `Cc1cc(C)c(C=C2C(=O)Nc3ccccc32)[nH]1` [VEGF Receptor 2 Kinase Inhibitor III], the H1.0 immunofluorescence intensity was 91.1 (inactive).

As for `O=C(NCCCN1CCOCC1)c1cnn2c(-c3ccccc3)cc(-c3ccccc3)nc12`, the H1.0 immunofluorescence intensity is 97.2 (inactive).

Take `C=CC1(C)CC(=O)C2(O)C(C)(O1)C(OC(C)=O)C(O)C1C(C)(C)CCC(O)C12C` (configuration not stated) [Forskolin]: the H1.0 immunofluorescence intensity was 88.8 (inactive).

With `Cl.c1ccc2c(CC3=NCCN3)cccc2c1` [Naphazoline hydrochloride], the H1.0 immunofluorescence intensity is 91.2 (inactive).

Turning to `Cc1cc(CS(=O)(=O)c2ccccc2)cc(OCc2ccc(CN3CCC[C@@H]3CO)cc2)c1` [PF-543 hydrochloride], the H1.0 immunofluorescence intensity was 102 (inactive).

With `CC(C=CC1=C(C)CCCC1(C)C)=CC=CC(C)=CC(=O)O` [Retinoic acid], the H1.0 immunofluorescence intensity was 95.8 (inactive).

Take `CCCCCC=CCC=CCC=CCC=CCCCC(=O)OC(CO)COC(=O)CCCCCCCCCCCCCCCCC` (configuration not stated) [1-Stearoyl-2-arachidonoyl-glycerol]: the H1.0 immunofluorescence intensity is 98.4 (inactive).
